# Screening results (PubChem)
# Sampled rows, rich in hits. Any-hit rate of the full collection: about 21%.
# DRD3 antagonist: antagonists of human D3 dopamine receptor; P35462; max response, negative = inhibition, %; D3R cells, DiscoveRx beta-arrestin luminescence, antagonist mode; stronger effect = lower value; hit rate 2.5% among 360,000; in the data active = max response below about -50%; inconclusive = no clear call, values can overlap the other calls; also: % is scaled to controls: 0 for no effect and ±100 for the full control effect
# Target sequence (P35462 whole entry, looked up): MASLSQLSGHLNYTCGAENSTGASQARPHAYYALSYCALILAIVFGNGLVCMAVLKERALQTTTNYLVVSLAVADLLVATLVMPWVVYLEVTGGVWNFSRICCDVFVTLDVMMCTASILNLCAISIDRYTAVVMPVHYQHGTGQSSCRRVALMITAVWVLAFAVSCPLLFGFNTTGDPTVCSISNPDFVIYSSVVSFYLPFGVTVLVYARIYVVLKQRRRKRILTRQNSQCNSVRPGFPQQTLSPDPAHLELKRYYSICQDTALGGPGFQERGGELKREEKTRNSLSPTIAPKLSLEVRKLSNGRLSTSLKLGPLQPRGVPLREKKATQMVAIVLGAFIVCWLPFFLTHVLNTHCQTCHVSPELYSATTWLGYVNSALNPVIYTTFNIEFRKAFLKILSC
#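 Cells plated overnight at 1500 cells/well, then exposed to library compounds with dopamine controls for 90 minutes at 37 degrees C. DiscoveRx reagent added for 30–60 minutes at room temperature; luminescence read, quantitative HTS format.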
# DRD3 agonist: agonists of human D3 dopamine receptor | P35462 | D3R DiscoveRx beta-arrestin cells, luminescence, 90 min | max activation, % | hit rate 0.58% among 410,000 | AID 652048; in the data active = max activation above about 30%; also: 0% is about no effect
#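 Agonist-mode cell screen: cells plated at 1500/well and incubated overnight at 37 °C, then exposed to library compounds for 90 min at 37 °C. Detection reagent was added for 30–60 min at room temperature, and luminescence was read.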
# TDP1 cell CPT: growth inhibition of DT40 Tdp1-/-;hTDP1 cells with camptothecin (screen for TDP1 inhibitors). hit rate 12% among 420,000. chicken DT40 Tdp1-/-;hTDP1 cells + 20 nM CPT, ATP luminescence, 48 h. Potency, µM (doses to about 46.2 µM), inactives show at the top dose activity change, negative = growth inhibition, hits mostly inhibitors. AID 686979; also: potency is read from the fitted curve at half-maximal effect; % is scaled to controls: 0 for no effect and ±100 for the full control effect; nearly all actives have a fitted effect of over 55% in size
#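 Chicken DT40 Tdp1-/- cells stably complemented with human TDP1 were seeded at 400 cells/well in medium containing 20 nM camptothecin, exposed to pin-transferred compounds, and grown at 37 °C for at least 48 hr. Viability was read as ATP luminescence.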
# IL-1B inflam inh: inflammasome signaling inhibition, IL-1 beta readout; THP-1 LPS/ATP IL-1B secretion, AlphaLISA, 16 h; stronger effect = lower value; activity change, % at 57.5 µM; hit rate 4.7% among 360,000; AID 743279; in the data active = activity change below about -50%; inconclusive = mostly about -30% to -49%; also: % is scaled to controls: 0 for no effect and ±100 for the full control effect
#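 Secreted IL-1B measured by AlphaLISA bead assay after 16 h compound exposure of THP-1 cells; compounds (final up to 57.5 uM) added 1 h before LPS (250 ng/mL) and ATP (1.25 mM) stimulation; lower signal means less secretion.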
# ClpP mod: qHTS Assay for Activators of ClpP; ATP-dependent Clp protease proteolytic subunit (Bacillus subtilis (strain 168)), P80244; purified B. subtilis ClpP, FRET peptide cleavage, 20 min; Potency, µM (doses to about 57.5 µM), for inactives: at the highest dose activity change, negative = active; hit rate 1.9% among 340,000; active = well fitted falling curve with a large enough effect; inconclusive = small, poorly fitted or top-dose-only effect; inactive = no such curve, though single readings can be large or run the other way; also: potency is read from the fitted curve at half-maximal effect; the source files actives as falling curves though it sought activators and does not explain the sign; nearly all actives have a fitted effect of over 65% in size
# Target sequence (P80244 whole entry, looked up): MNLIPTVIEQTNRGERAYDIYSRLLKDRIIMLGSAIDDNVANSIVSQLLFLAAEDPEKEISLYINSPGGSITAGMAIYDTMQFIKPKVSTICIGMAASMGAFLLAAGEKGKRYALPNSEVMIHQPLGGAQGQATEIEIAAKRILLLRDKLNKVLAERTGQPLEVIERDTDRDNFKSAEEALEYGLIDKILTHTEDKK
#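 FRET quenching reversal measured ClpP activation: 10 microg/mL B. subtilis ClpP at pH 8 with the FRET-FV decapeptide, read at 430 nm after 320 nm excitation. The 20-min minus 0-min signal was scaled between DMSO/no-enzyme wells and ADEP (5.8 microM final).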
# DT40 TDP1 no CPT: qHTS for Inhibitors of human tyrosyl-DNA phosphodiesterase 1 (TDP1): qHTS in cells in absence of CPT; hit rate 15% among 420,000; DT40 Tdp1-/- hTDP1 cells, no CPT, ATP luminescence, 48 h; Potency, µM (titrated, usually from 46.2 µM), without a hit: at the top dose activity change, negative = growth inhibition, actives largely listed as inhibitors; also: potency is read from the fitted curve at half-maximal effect; % is scaled to controls: 0 for no effect and ±100 for the full control effect; nearly all actives have a fitted effect of over 55% in size
#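 Luminescent ATP content (CellTiter-Glo) served as the growth readout. Knockout chicken DT40 cells expressing human TDP1 were exposed to compounds without camptothecin for a minimum 48 hr at 37 °C.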
# * hit, by the source's call; ? = inconclusive; . = not tested or not shown; [ ] = remark or other dose. Unless noted, calls follow the shape of the dose curve; as a rule, active = well fitted inhibition curve with a large enough effect; inconclusive = small, poorly fitted or top-dose-only effect; inactive = flat fitted curve, though single readings scatter.
SMILES,DRD3 antagonist,DRD3 agonist,TDP1 cell CPT,IL-1B inflam inh,ClpP mod,DT40 TDP1 no CPT
CCN(C)c1ccc(/C=C/c2ccnc3ccccc23)cc1,.,.,11µM*,.,0%,11µM*
Cc1ccc(-n2ncc(C(=O)NC3CCN(Cc4ccccc4)CC3)c2C2CCN(C(=O)OC(C)(C)C)CC2)cc1C,.,-9,21µM*,.,1%,15µM*
Cc1cccc(N(C(=O)Cn2nnc3ccccc32)C(C(=O)NC(C)(C)C)c2ccsc2)c1C (centres undefined),-14,-12,?,-13,-1%,16µM*
CC(=O)c1cccc(NC(=O)c2ccc3nc(C(C)C)oc3c2)c1,.,-9,?,.,-2%,16µM*
Cc1nc(N2CCN(c3ccccn3)CC2)c2c(C)c(C(=O)Nc3ccc(Br)cc3C)sc2n1,28,-1,16µM*,-24,4%,?
CSc1cccc(NC(=O)Cn2c3ncccc3c(=O)n2-c2ccc(C)cc2)c1,.,8,?,.,25µM*,16µM*
CC1C/C(=N\NC(=S)NCc2ccccc2)CC(C)(C)C1 (centres undefined),-56*,-21,?,22,1%,26µM*
COc1cccc(Cn2c(C)c(CNCc3cccc(C)c3)c(C(=O)O)c2C)c1,.,-8,-26%,.,-5%,?
COc1cc(NC(=S)N2CCCCC2C)cc(OC)c1OC (centres undefined),-2,-6,6%,24,.,3%
N#CCOC(=O)/C=C/c1ccc2c(c1)OCO2,-2,-4,-7%,-6,.,-16%
Cc1ccc(S(=O)(=O)N2[C@@H](Cc3ccccc3)CO[C@H]2CC(=O)c2cccs2)cc1,8,0,?,16,0%,?
CC1=CC2=NC(=O)/C(=C\c3cc(C)n(-c4ccccc4)c3C)C(=N)N2O1,0,-24,2%,10,-3%,-23%
COCCCNC(=O)CCCCCNS(=O)(=O)c1ccc(Br)cc1,-22,-18,-9%,36,.,-14%
O=C(CN(c1ccc(F)cc1)S(=O)(=O)c1ccccc1)NC1CCCCCC1,-8,-8,?,-9,0%,-20%
Cc1noc(C)c1-c1cc(N(C)C)ncn1,.,.,?,.,.,23µM*
CC1Cc2ccccc2N1S(=O)(=O)c1cccc(C(=O)N2CCCCC2)c1 (centres undefined),?,-6,21µM*,?,1%,16µM*
CC1=NC(=O)C(N=Nc2cccc(C(=O)O)c2)N1c1ccccc1 (centres undefined),?,-5,4%,13,-4%,0%
CCn1nc(C)c(NC(=O)CC23CC4CC(CC(C4)C2)C3)c1C,4,3,?,47,0%,21µM*
CCCN(C(=O)CSc1nnc(-c2ccncc2)n1CCC)c1c(N)n(Cc2ccccc2)c(=O)[nH]c1=O,9,0,1%,-4,0%,4%
O=C(NC1CCS(=O)(=O)C1)c1cc(-c2ccccc2)nc2ccccc12 (centres undefined),-19,-12,3%,-5,.,-7%
Cc1cccc(-c2nc(SCCCOc3ccc(Cl)c(C)c3)n3[nH]c(=O)cc3n2)c1,.,0,?,.,?,?
Oc1ccccc1N1CCN(C(c2ccccc2)c2ccccc2)CC1,6,3,?,?,.,?
CCc1cc(C(=O)NCc2c(C)ncc3c2CCN(C(=O)C2=CCCC2)C3)no1,.,.,12%[9.04 µM],.,.,-11%
c1ccc2c(c1)nnn2Cc1nnc2sc(-c3ccc4c(c3)OCCO4)nn12,3,6,?,6,32µM*,16µM*
CCOc1ccc(C(=O)NCC(=O)Nc2cc(C)ccn2)cc1OCC,-12,-13,2%,?,-6%,24%
SMILES,DRD3 antagonist,DRD3 agonist,TDP1 cell CPT,IL-1B inflam inh,ClpP mod,DT40 TDP1 no CPT
CC(C)Oc1cccc(C(=O)NC(=S)Nc2cccc(C(F)(F)F)c2)c1,0,-19,?,-9,3%,?
CC(CCc1ccc2c(c1)OCO2)NN (centres undefined),.,-3,14%,.,.,2%
CC(C)n1c(SCC(=O)Nc2nc3c(s2)CCCC3)nc2c1c(=O)n(C)c(=O)n2C,?,10,12µM*,?,0%,2.9µM*
CC1CC(C)CN(C(=O)CN2C(=O)NC3(CCCCCCC3)C2=O)C1 (centres undefined),-20,2,-8%,6,1%,0%
Cc1ccc(-n2c(C)cc(/C=N/NC(=O)CC3(C)OCCO3)c2C)cc1,-20,0,?,0,-2%,?
COc1cc(OC)nc(Nc2nc(C(N)Cc3ccc(C(F)(F)F)cc3)cs2)n1 (centres undefined),0,-1,?,-111*,-3%,?
Cc1ccc(OCC(O)CN2CCN(c3ccccn3)CC2)c(C)c1 (centres undefined),-26,45*,2%,-2,.,-7%
CC(C)(C)OC(=O)N1CCC(c2c(C(=O)N3CCN(c4ccccn4)CC3)cnn2-c2ccccc2Cl)CC1,.,-15,?,.,?,18µM*
CCOC(=O)C1(CCC(C)C)CC(CSc2nc3ccccc3[nH]2)OC1=O (centres undefined),-4,2,12µM*,25,0%,18µM*
COc1ccc(Nc2c3c(nc4ccccc24)CCC3)c(OC)c1,3,0,15µM*,?,-1%,16µM*
COCCSc1ccccc1C(=O)Nc1cc(C)cc(C)c1,-2,-4,?,-4,2%,-3%
CCOC(=O)C1=C(CN2CCN(CC)CC2)NC(=O)NC1c1ccc(Cl)cc1 (centres undefined),.,-10,?,.,-1%,23µM*
CCOc1ccc(NC(=O)CCC(=O)N2CCSc3ccccc32)cc1,0,-4,16µM*,0,2%,16µM*
O=C(CN1CCN(S(=O)(=O)c2ccc(Br)cc2)CC1)c1ccc(O)c(O)c1,-11,4,18µM*,3,-5%,7.3µM*
Cc1ccc(NC(=O)COC(=O)c2ccccc2OCC(=O)Nc2ccc(Br)cc2)c(C)c1,.,.,?,.,-3%,?
C(=C\c1ccnc2ccccc12)/c1ccc(-[n+]2cc[n+](-c3ccc(/C=C/c4ccnc5ccccc45)cc3)cc2)cc1,.,.,5.6µM*,.,-4%,5µM*
